mHTT CaM bind = inhibitors of human mutant huntingtin-calmodulin interaction. P42858. AlphaScreen His-mHTT/GST-CaM binding, luminescence. inhibition, % at 15 µM. hit rate 3.6% among 190,000. AID 1671202
Pf apPOL inh = Pf-apPOL DNA polymerase inhibition; Recombinant Pf-apPOL, molecular beacon fluorescence, 1.5 h; inhibition, % at 10 µM; hit rate 0.25% among 210,000
Numbers stand for hits; i = inactive; nt = no result shown; + = active, no number. Rows were chosen to be rich in hits. Some 3.5% of all compounds tested hit in one or more screens of this group. Rule as the data show it: active = inhibition above about 50%; inactive = the rest.

SMILES	mHTT CaM bind	Pf apPOL inh
N#CCc1nc(-c2ccccn2)n[nH]1	nt	i
CN1C/C(=C/c2ccco2)C(=O)/C(=C/c2ccco2)C1	i	nt
Cc1ccc(-c2csc(Nc3ccc(F)cc3)n2)cc1C	i	i
COc1ccc(C2(CNC(=O)c3ccc(OC)c([N+](=O)[O-])c3)CCCC2)cc1OC	i	i
CCN(CC)c1ccc2cc(C(=O)c3cc4ccc(N(CC)CC)cc4oc3=O)c(=O)oc2c1	nt	i
Cc1ccc(C2C(C#N)=C(N)OC3=C2C(=O)CCC3)o1 (stereo unspecified)	i	i
O=C(Cc1ccc(Br)cc1)Nc1nnc(C2CCCCC2)s1	i	i
CCCNC(=O)c1c(-c2ccccc2)noc1C	i	i
C#CC(C)OC(=O)Nc1cnccc1C(F)(F)F (stereo unspecified)	nt	i
Cc1cc(C2CCCCC2)ccc1O	i	i
COc1cc(/C=C(\C#N)c2nc(-c3ccc(Br)cc3)cs2)ccc1O	i	i
CCOc1cc(C(=O)Nc2ccccc2OC)cc(OCC)c1OCC	i	i
O=C1OC(c2cccc(Cl)c2)=N/C1=C\c1cccs1	53	i
Cc1ccc2c(c1)NC(c1ccc([N+](=O)[O-])cc1)C1CC=CC21 (stereo unspecified)	i	i
COc1cccc(N(C(C)=O)C2=C(N3CCCC3)C(=O)c3ccccc3C2=O)c1	99	i
O=C(Nc1nnc(C2CC(=O)N(c3ccc(F)cc3)C2)o1)c1cccc(F)c1 (stereo unspecified)	i	i
CCCc1c(C)nc2c(C(=O)NCc3ccc(OC)cc3)c[nH]n2c1=O	i	i
COc1ccc(Br)cc1C1NC(C(=O)O)CS1 (stereo unspecified)	i	i
COc1ccc(N=C2C(=O)Nc3cc(Br)c(C)cc32)cc1	66	i
CCOc1ccccc1N1CCN(C(=O)C2CCN(CC3CC=CCC3)CC2)CC1 (stereo unspecified)	i	i
Cc1ccc2c(c1)c1c(n2CC(O)Cn2nc(C)cc2C)CCCC1 (stereo unspecified)	i	i
O=[N+]([O-])c1ccccc1CN1CCN(C/C=C/c2ccccc2)CC1	i	i
CC(C)C[C@@H](COCc1ccc(C(F)(F)F)cc1)N1CCN(C(=O)c2ccc(C(F)(F)F)cc2)CCC1=O	93	i
O=C(C1CCN(Cc2ccc(F)cc2)CC1)N(CCO)Cc1ccccc1	i	i
Cc1ccccc1N1CCN(C(C)C(=O)NCc2cccnc2)CC1 (stereo unspecified)	i	i
SMILES	mHTT CaM bind	Pf apPOL inh
Cc1ccccc1-n1nc2c(c1NC(=O)c1cccc(Cl)c1)CSC2	71.0	i
O=C1/C(=C/c2ccc(-c3ccc([N+](=O)[O-])cc3)o2)C=C(c2ccccc2)N1c1cccnc1	65	i
Cc1cccc(NC(c2cccc(Cl)c2)c2ccc3cccnc3c2O)n1 (stereo unspecified)	98	i
CCc1nc(C)c2c(n1)N(CCCN1CCOCC1)C(=O)CC2	i	i
O=C1Nc2ccc(F)cc2/C1=C/c1ccccc1F	i	i
COc1ccc(/C=C2/C(=N)N3C(c4ccccc4)=CSC3=NC2=O)cc1Br	i	i
COc1ccccc1C(=O)N1CCC(c2ccn3ncc(C(=O)N4CCCC4)c3c2)CC1	i	i
COc1cc(C2C(C#N)=C(N)N(c3ccccc3)C3=C2C(=O)CCC3)cc(OC)c1OC (stereo unspecified)	i	i
O=C(NCc1ccc2c(c1)OCO2)c1ccc(N2CCOCC2)nc1	nt	i
O=C(NCc1ccc(N2CCCC2)cc1)c1cccc(N2CCNC(c3ccccc3)C2)n1 (stereo unspecified)	82	i
Cc1ccc(-c2ccc([C@H]3[C@@H]4C=CCC[C@@]4(C)C(=O)N3Cc3ccccc3)c(F)c2)cc1	i	i
COC(CNC(=O)c1ccc2c(c1)ncn2-c1ccc(OCc2ccccc2)cc1)OC	i	i
CC(C)C[C@@H]1COc2cccc(N3CCN(Cc4ccccc4F)CC3)c2S(=O)(=O)N1	i	i
COc1ccccc1N1CCN(c2ccc([N+](=O)[O-])c3cccnc23)CC1	i	i
CCCn1cc(C2=CCN(S(=O)(=O)Cc3ccc(Cl)cc3)CC2)c2cccnc21	i	i
NCc1cccc(Oc2ccccc2)c1	i	i
O=C(Oc1ccc2c(c1)OC(=Cc1cccnc1)C2=O)c1ccc(Br)cc1	76	i
CC1(C)C2CCC1(C)C(OCC(O)CN1CCN(Cc3ccccc3)CC1)C2 (stereo unspecified)	i	i
CCN1c2cc(C)ccc2-n2cccc2C12CCN(C(=O)NC(C)C)CC2	99	i
COCC(=O)Nc1cc(OC)ccc1OC	i	i
Cc1ccccc1NC(=O)Cc1nc(-c2ccccn2)n[nH]1	100	i
N#C/C(=C\c1ccc(-c2ccc(Cl)c(Cl)c2)o1)c1[nH]nc(N)c1C#N	95.0	i
O=S(=O)(c1ccccc1Br)N(Cc1ccccc1)CC(O)COCc1ccccc1 (stereo unspecified)	98.2	i
O=C(C=Cc1ccccc1)Oc1ccc2c(c1)OC(=Cc1ccco1)C2=O	79	i
COCCNC(=O)c1ccc2nc(-c3ccco3)c(-c3ccco3)nc2c1	59	i
SMILES	mHTT CaM bind	Pf apPOL inh
COc1ccc(-c2csc(Nc3ccccn3)n2)cc1OC	i	i
O=C(NC1CC1)C1=CCN(C(=O)Nc2ccccc2)CC1	i	i
Cc1ccccc1CC(=O)N1CCC(c2nc(CNC(=O)C3CC3)cs2)CC1	i	i
Cc1[nH]c2ccccc2c1SCCNC(=O)c1ccccc1F	99	i
CC(C)(C)c1ccc(/C=C2\NC(=O)N(Cc3ccccc3F)C2=O)cc1	i	i
CN(C)c1ccc(/C=C2\SC(=O)N(CNc3ccccc3Cl)C2=O)cc1	i	i
Cc1cc(C)c2c(N3CCCCC3)nc(C(=O)NCC3CC3)nc2n1	i	i
O=C(O)CC(C(=O)O)c1ccco1 (stereo unspecified)	i	nt
Cc1cc(S(=O)c2cc(C)cc(C(C)(C)C)c2O)c(O)c(C(C)(C)C)c1	72.3	nt
O=C1NC(=Nc2ccc(F)cc2)S/C1=C/c1ccco1	68.0	i
Cn1cc(-c2nc(C(=O)NCc3ccccc3)cs2)c2cccnc21	i	i
COc1ccc(C(=O)/C=C2/NC(=O)CS2)cc1	i	77
O=C(Cc1ccc([N+](=O)[O-])cc1)Nc1cccc(I)c1	i	i
COc1c(C(=O)N2CCOCC2)sc2ccc(F)cc12	i	i
CCCN1C(=O)Cc2cc(C(=O)N3CCN(c4cccc(C)c4C)CC3)ccc21	55.1	i
Clc1cccc(C2Oc3ccccc3C3CC(c4ccccc4)=NN32)c1 (stereo unspecified)	i	nt
O=C1NC2(CCN(Cc3ccccc3)CC2)N=C1c1cccc(F)c1	i	i
O=C(COc1ccc([N+](=O)[O-])cc1)c1ccc(Cl)cc1	i	i
CCN1c2cc(C)ccc2-n2cccc2C12CCN(C(=O)NC(C)C(=O)OC)CC2 (stereo unspecified)	68	i
COc1ccc(O)c(/C=C2\C(=O)Nc3ccc(Br)cc32)c1	91.0	i
O=C1C=C(c2ccc(Cl)cc2)C(=O)N1c1ccccc1Cl	62	i
C=C(C)C1CC=C(CNc2ccc(OC)c(OC)c2)CC1 (stereo unspecified)	86	i
CNC1C(O)C(NC)C2OC3(O)C(=O)CC(C)OC3OC2C1O (stereo unspecified)	nt	83
O=C(Cn1ccc2ccc(N3CCCCC3)nc21)NC1CCCC1	i	i
O=S(=O)(c1ccc2[nH]c3c(c2c1)CCCC3)N1CCCc2ccccc21	77	i
COC(=O)CNC(=O)N1CCc2nc3cc(-c4ccccc4Cl)[nH]n3c(=O)c2C1	i	i

Assay outcomes as filed in PubChem.
